Consider twelve sequences from publication PMC8384837, “Expanding the binding specificity for RNA recognition by a PUF domain”.

Common to all, as to assay: yeast three-hybrid, YBZ-1, SC-Leu-His + 0.5 mM 3-AT, 4 days
Holding throughout (settings): tags: N-Gal4 AD-HA kept; label: inside an RPR1-promoter hybrid RNA with tandem MS2 sites; ssRNA

The target in assay [1] is PUM1 PUF domain R5-GRY (Homo sapiens, UniProt Q14671 828-1176, C1007G;Q1011Y). A digest of the protocol: (§1)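 The interaction score is the log change in how often each variant appears, from input to selection. Frequencies came from PCR-amplified, Illumina-sequenced repeat regions of Pumilio-1 PUF domain libraries grown in strain YBZ-1 (LexA–MS2 coat fusion, HIS3 reporter) alongside matching RNA elements. Input plates were SC-Leu and selection plates were SC-Leu-His + 0.5 mM 3-AT, each for four days, and the log2 calculation used a pseudocount of 1 where a variant was absent.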

Assay [2] addresses PUM1 PUF domain R5-SKC (Homo sapiens, UniProt Q14671 828-1176, C1007S;R1008K;Q1011C). A digest of the protocol:
as §1

The target of assay [3] is PUM1 PUF domain R5-FRK (Homo sapiens, UniProt Q14671 828-1176, C1007F;Q1011K). A digest of the protocol: as §1
For assay [4], the target named is PUM1 PUF domain R5-RHL (Homo sapiens, UniProt Q14671 828-1176, C1007R;R1008H;Q1011L). A digest of the protocol: as §1
Assay [5] deals with PUM1 PUF domain R5-HRE (Homo sapiens, UniProt Q14671 828-1176, C1007H;Q1011E). A digest of the protocol: as §1
Assay [6] deals with PUM1 PUF domain R5-KGK (Homo sapiens, UniProt Q14671 828-1176, C1007K;R1008G;Q1011K). A digest of the protocol:
as §1

For assay [7], the target named is PUM1 PUF domain R3-VWG (Homo sapiens, UniProt Q14671 828-1176, C935V;R936W;Q939G). A digest of the protocol:
as §1

In assay [8] the target is PUM1 PUF domain R4-TPV (Homo sapiens, UniProt Q14671 828-1176, N971T;H972P;Q975V). A digest of the protocol:
as §1

The target in assay [9] is T1, PUM1 PUF domain R6-NRS (Homo sapiens, UniProt Q14671 828-1176, Y1044R;Q1047S).
T1 sequence: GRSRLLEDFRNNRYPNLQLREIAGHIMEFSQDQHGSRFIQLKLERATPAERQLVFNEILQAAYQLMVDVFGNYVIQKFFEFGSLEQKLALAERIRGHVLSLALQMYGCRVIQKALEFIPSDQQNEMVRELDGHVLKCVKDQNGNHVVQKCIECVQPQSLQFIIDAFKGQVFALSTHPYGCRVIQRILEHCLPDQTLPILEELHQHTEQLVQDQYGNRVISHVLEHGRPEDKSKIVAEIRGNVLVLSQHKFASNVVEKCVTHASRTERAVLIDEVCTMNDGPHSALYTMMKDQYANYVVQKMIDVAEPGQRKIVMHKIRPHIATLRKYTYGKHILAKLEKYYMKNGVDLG
A digest of the protocol:
as §1

Assay [10] has as its target PUM1 PUF domain R4-RIY (Homo sapiens, UniProt Q14671 828-1176, N971R;H972I;Q975Y). A digest of the protocol:
as §1

The target in assay [11] is PUM1 PUF domain R4-GPY (Homo sapiens, UniProt Q14671 828-1176, N971G;H972P;Q975Y). A digest of the protocol:
as §1

The target in assay [12] is T2, PUM1 PUF domain R6-TWT (Homo sapiens, UniProt Q14671 828-1176, N1043T;Y1044W;Q1047T).
T2 sequence: T1 sequence with N216T, R217W, S220T
A digest of the protocol: as §1

Assay [13] concerns the target PUM1 PUF domain R8-RRS (Homo sapiens, UniProt Q14671 828-1176, N1122R;Y1123R;Q1126S). A digest of the protocol: as §1
Assay [14] deals with T3, PUM1 PUF domain R6-CWV (Homo sapiens, UniProt Q14671 828-1176, N1043C;Y1044W;Q1047V).
T3 sequence: T1 sequence with N216C, R217W, S220V
A digest of the protocol:
as §1

The target in assay [15] is T4, PUM1 PUF domain R6-CWW (Homo sapiens, UniProt Q14671 828-1176, N1043C;Y1044W;Q1047W).
T4 sequence: T1 sequence with N216C, R217W, S220W
A digest of the protocol: as §1

Assay [16] deals with PUM1 PUF domain R8-ARR (Homo sapiens, UniProt Q14671 828-1176, N1122A;Y1123R;Q1126R). A digest of the protocol: as §1
For assay [17], the target named is T5, PUM1 PUF domain R6-RRK (Homo sapiens, UniProt Q14671 828-1176, N1043R;Y1044R;Q1047K).
T5 sequence: T1 sequence with N216R, S220K
A digest of the protocol: as §1

For assay [18], the target named is PUM1 PUF domain R5-RYE (Homo sapiens, UniProt Q14671 828-1176, C1007R;R1008Y;Q1011E). A digest of the protocol: as §1
In assay [19] the target is PUM1 PUF domain R1-RRC (Homo sapiens, UniProt Q14671 828-1176, S863R;Q867C). A digest of the protocol:
as §1

Assay [20] concerns the target PUM1 PUF domain R8-VFK (Homo sapiens, UniProt Q14671 828-1176, N1122V;Y1123F;Q1126K). A digest of the protocol:
as §1

Numbering of substitutions follows the chain as printed.

In the case of “GGCUAGAACUAGUGGAUCCCCCGGCGCCCGGCGGCUCGAGCCCGGGUAAGUGUCAAUAGUCUGCAUGCCGCCGGGCGCCAUGCCUGCAGGUCGACUCUAGAAAACAUG”, the binding signal was 0.08 log2 enrichment (interaction score) in assay [1]; 1.38 log2 enrichment (interaction score) in assay [2]; 3.81 log2 enrichment (interaction score) in assay [3]; 5.23 log2 enrichment (interaction score) in [4]; 4.28 log2 enrichment (interaction score) in assay [5]; 4.24 log2 enrichment (interaction score) in [6].

For “GGCUAGAACUAGUGGAUCCCCCGGCGCCCGGCGGCUCGAGCCCGGGUAAGUGUAAGUAGUCUGCAUGCCGCCGGGCGCCAUGCCUGCAGGUCGACUCUAGAAAACAUG”, the binding signal in [7] was 1.81 log2 enrichment (interaction score).

With “GGCUAGAACUAGUGGAUCCCCCGGCGCCCGGCGGCUCGAGCCCGGGUAAGUGUAUAUAGUCUGCAUGCCGCCGGGCGCCAUGCCUGCAGGUCGACUCUAGAAAACAUG”, the binding signal in assay [8] was 2.96 log2 enrichment (interaction score).

With “GGCUAGAACUAGUGGAUCCCCCGGCGCCCGGCGGCUCGAGCCCGGGUAAGUGUAAAUAGUCUGCAUGCCGCCGGGCGCCAUGCCUGCAGGUCGACUCUAGAAAACAUG”, the binding signal in [1] was 3.42 log2 enrichment (interaction score); in [8], 2.59 log2 enrichment (interaction score); in [7], 4.18 log2 enrichment (interaction score); in assay [9], 3.98 log2 enrichment (interaction score); in assay [3], 2.17 log2 enrichment (interaction score); in [10], 7.23 log2 enrichment (interaction score). Moreover, the binding signal in assay [11] is 2.92 log2 enrichment (interaction score); in [4], 3.44 log2 enrichment (interaction score); in assay [12], 1.62 log2 enrichment (interaction score); in assay [5], 2.59 log2 enrichment (interaction score); in [6], 1.56 log2 enrichment (interaction score); in assay [13], 1.39 log2 enrichment (interaction score). Moreover, the binding signal was 3.39 log2 enrichment (interaction score) in assay [14], 3.56 log2 enrichment (interaction score) in assay [15] and 1.18 log2 enrichment (interaction score) in assay [16].

In the case of “GGCUAGAACUAGUGGAUCCCCCGGCGCCCGGCGGCUCGAGCCCGGGUAAGUGCAAAUAGUCUGCAUGCCGCCGGGCGCCAUGCCUGCAGGUCGACUCUAGAAAACAUG”, the binding signal in assay [17] is 4.5 log2 enrichment (interaction score).

For the sequence “GGCUAGAACUAGUGGAUCCCCCGGCGCCCGGCGGCUCGAGCCCGGGUAAGUGAAAAUAGUCUGCAUGCCGCCGGGCGCCAUGCCUGCAGGUCGACUCUAGAAAACAUG”, the binding signal is 4.15 log2 enrichment (interaction score) in [12] and 1.98 log2 enrichment (interaction score) in [14].

Regarding “GGCUAGAACUAGUGGAUCCCCCGGCGCCCGGCGGCUCGAGCCCGGGUAAGUGUUAAUAGUCUGCAUGCCGCCGGGCGCCAUGCCUGCAGGUCGACUCUAGAAAACAUG”, the binding signal in assay [1] is 3.13 log2 enrichment (interaction score); in [18], 4.59 log2 enrichment (interaction score); in assay [2] it was 3.5 log2 enrichment (interaction score); in [3], 3.62 log2 enrichment (interaction score); in assay [6] it was 1.81 log2 enrichment (interaction score).

On to “GGCUAGAACUAGUGGAUCCCCCGGCGCCCGGCGGCUCGAGCCCGGGUAAGUGUAAAUCGUCUGCAUGCCGCCGGGCGCCAUGCCUGCAGGUCGACUCUAGAAAACAUG”, for which, in assay [19], the binding signal was 2.87 log2 enrichment (interaction score).

On to “GGCUAGAACUAGUGGAUCCCCCGGCGCCCGGCGGCUCGAGCCCGGGUAAGUGUACAUAGUCUGCAUGCCGCCGGGCGCCAUGCCUGCAGGUCGACUCUAGAAAACAUG”, for which, in assay [8], the binding signal was 2.89 log2 enrichment (interaction score).

Turning to “GGCUAGAACUAGUGGAUCCCCCGGCGCCCGGCGGCUCGAGCCCGGGUAAGUGUAAUUAGUCUGCAUGCCGCCGGGCGCCAUGCCUGCAGGUCGACUCUAGAAAACAUG”, the binding signal in [7] is 2.33 log2 enrichment (interaction score).

Turning to “GGCUAGAACUAGUGGAUCCCCCGGCGCCCGGCGGCUCGAGCCCGGGUAAGUGUAAAUUGUCUGCAUGCCGCCGGGCGCCAUGCCUGCAGGUCGACUCUAGAAAACAUG”, the binding signal in assay [19] is 2.93 log2 enrichment (interaction score).

In the case of “GGCUAGAACUAGUGGAUCCCCCGGCGCCCGGCGGCUCGAGCCCGGGUAAGCGUAAAUAGUCUGCAUGCCGCCGGGCGCCAUGCCUGCAGGUCGACUCUAGAAAACAUG”, the binding signal in assay [20] was 4.7 log2 enrichment (interaction score); in assay [13], 3.27 log2 enrichment (interaction score); in assay [16] it was 2.33 log2 enrichment (interaction score).
